Data as given in PubChem BioAssay AID1508600 (Functional Genomics Laboratory (NCATS/FGL), 2020).
Hit rate of the full screen: of about 53,000 sequences, about 3,700 (7%) were called active.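 How the source made its calls: active means gene knockdowns whose robust z-score for IL-1 alpha signal is at least 2 or at most -2, so actives lie on both sides; inactive means the rest.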 The entries come from a sample that favours actives as a whole.

Experiment: Components of the Cytosolic LPS Sensing Pathway: Gene Identification via Genome-wide siRNA Screen;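 further: robust z of the log signal after scaling to non-targeting control siRNA wells of the plate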
Conditions: RAW264.7 macrophages, IL-1a HTRF, actives lie on both sides, screened at 100 nM (by protocol), cells primed 5 h with Pam3CSK4 first
Summary of the method: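 Three distinct siRNAs per gene were tested singly at 100 nM in RAW264.7 macrophages. Following Pam3CSK4 priming and 24 hour LipidA transfection, IL-1a secretion was read by HTRF.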
For GGCAAGAAGGACAAUGAGUTT against Mb21d2, the z-score was -2.82 (active). In the case of GGUCUCUCGGACUUUUUCCTT against Adipor1, the z-score is reported as -0.765 (inactive). In the case of GGCUUCAUUCGUAGGCCAUTT against Smcr8, the z-score is reported as 1.64 (inactive). In the case of GGCGCAUUAGCAGAGACUGTT against Mrps5, the z-score is reported as 4.17 (active). For GGACAUCGAAGUCCAACACTT against Plekhm1, the z-score was -0.501 (inactive). With GCUCACUGCUACAAAUACCTT against Prss2 the z-score was -1.82 (inactive). With GGAACAACUGAAAAUGAAGTT against Ppp1r21 the z-score was -1.21 (inactive). For GCUGCUGAUAACAUCCGACTT against Golga5, the z-score was 0.554 (inactive). In the case of GCUAGGACUACAGCUGGGATT against Snrnp48, the z-score is reported as -2.56 (active). For GGAAGAGAAGAAGGAACUUTT against Ada, the z-score was -1.51 (inactive). For GGAACAACCACGGAACCCATT against Il1r2, the z-score was 0.335 (inactive). With GCUUCAUCUUACCUACUCATT against Synb the z-score was -0.825 (inactive). In the case of GGAUUCCACAAUUUUUGUATT against Ncoa6, the z-score is reported as -0.399 (inactive). For GGAUGGUCGAAACAAUAACTT against Stk32b, the z-score was 2.16 (active). For GGAAGUUGGUGAGCUGGUATT against Ccl17, the z-score was 2.4 (active). In the case of GCUUCUUACAGUUUGCCCATT against Vmn1r65, the z-score is reported as -0.859 (inactive). With GGGCUGGAGUCUGAUACAUTT against Rbm5 the z-score was 3.39 (active). In the case of GCUGUAUCCAGCUUUUCGGTT against Tcf3, the z-score is reported as -0.43 (inactive). In the case of GCGACACCACUGAUGACGATT against Gga2, the z-score is reported as -0.473 (inactive). In the case of GGCCUUAGGAAUCAAGUUGTT against 9530053A07Rik, the z-score is reported as 1.24 (inactive). For GGCAUUAGAGCAGAGUCGUTT against Trmu, the z-score was -1.29 (inactive). For GCUCUCCUUGAUCGAGAGATT against Spryd7, the z-score was -2.65 (active). In the case of GCAGCUCAAUUAGAGUCCATT against Gart, the z-score is reported as -0.11 (inactive). With GCCAGUCAUGCCUAUUUUCTT against Zmym6 the z-score was -0.528 (inactive). For CGGAUCGGUGCGAGAAUAATT against Gpatch3, the z-score was 0.61 (inactive). For GCUCAAACACUUACACACUTT against Alcam, the z-score was -0.616 (inactive). In the case of GGCCAAGACCUCAGAGAUUTT against Apoa2, the z-score is reported as -1.39 (inactive). In the case of GGGUAGUUUUGACUUUGUUTT against Schip1, the z-score is reported as 0.472 (inactive). In the case of CCUAAUCUAGAGCAACACATT against Ankrd34c, the z-score is reported as -1.67 (inactive). For GGUGGCUGAAGAUGUGACUTT against Ttyh1, the z-score was -3.46 (active).
